Our source for the sensor-assay potency score (higher = more potent) values is the OligoGym collection.
Note: reference of the scale not given here.

One experiment addresses CHCHD8. The experiment is described as follows: pooled miR-30 sensor sort-seq; sequence = guide strand. The settings on record: shRNA.
TTGCCTCCTCTGCAGCTCCTCT registered a sensor-assay potency score (higher = more potent) of -1.69.
TCTTCCTCTATAATCTTGCTGG yielded a sensor-assay potency score (higher = more potent) of -0.27.
On the same count and under the same terms, then TCATCGTCTTTCTTCACCCGTT, with -0.24; and TTCTTCACCCGTTGGGTCCAGG, with -0.933; and TCGTCTTTCTTCACCCGTTGGG, with -0.227.
Still for that read-out and setting: then TATGACAGCTGTTTGTGCCAGT, with 0.271; and TTCTTGCCTCCTCTGCAGCTCC, with -1.23; and TCATGCAATCCTTGAACGCCTG, with -0.766.
With TTGTTCTTGCCTCCTCTGCAGC, the sensor-assay potency score (higher = more potent) was -1.04.
TTGCCGCCAGTCCTGGTGCTGG yielded a sensor-assay potency score (higher = more potent) of -1.88.
In turn, ATCGTCTTTCTTCACCCGTTGG displayed a sensor-assay potency score (higher = more potent) of -0.879.

A further experiment addresses CHD2. The description is as above. To be noted: shRNA.
In turn, TTATAAGCCTTGATGAACCTTC returned a sensor-assay potency score (higher = more potent) of 0.197.
The same measure, in the same setting: in the case of TATTACTCTTTCTACTATCTGA it was 0.18; in that of TCAACAAGTAATCCGCTCGGGT, -0.663.
The same measure, in the same setting: in the case of TTTCTTATGAGCCATCTTGTAT it was -1.08; in that of TAGCACCTTATGAAGACTCTGG, -0.21; in that of TTATCTGTGTGGAAAGAGCGGT, -0.167.
On the same count and under the same terms, in the case of TTCTTCACATCAGCTATCCGTT it was -0.528; in that of TTTAAAGCTACAAATCGTGGTC, 0.518.
As to ATAAATTTCTTCTAGCTCCTTC, the sensor-assay potency score (higher = more potent) came out at 1.15.
Take TTCCTTAATATTAAATCGCGAT: the sensor-assay potency score (higher = more potent) is -0.656.
TTTTGCACCAGGAATGAGCTAG yielded a sensor-assay potency score (higher = more potent) of 0.429.
For the sequence TAAGCCTTGATGAACCTTCGGA, the sensor-assay potency score (higher = more potent) amounted to 0.0623.
Regarding TTGCACTTGTTGACACTTCATT, the sensor-assay potency score (higher = more potent) was -0.8.
In the case of TGACACTTCATTCTCTCTCGTT, the sensor-assay potency score (higher = more potent) was -0.0754.
TAAACTGTGATAGAAGTTCATC had a sensor-assay potency score (higher = more potent) of -0.983.
On the same count and under the same terms, then TTCAACAAGTAATCCGCTCGGG, with 0.35.
Sequence TTCTTCTTGAGACCTTTTCTTA gave a sensor-assay potency score (higher = more potent) of -0.844.
TTGATTGTTGGACCTCTCCTTT: the sensor-assay potency score (higher = more potent) was -0.473.
TTTCATTGGACTTTTTTCCAAG returned a sensor-assay potency score (higher = more potent) of -0.762.
Still for that read-out and setting: then TTTATCTGTCTCCACCGGCAGA, with -1.04.
Still for that read-out and setting: then TTCTTCTAGCTCCTTCTGCCGC, with -0.813; and TGCATTGCTGACACACAGCTGT, with -0.311.
TTGTTTTCCAGGATCGTCCGGC had a sensor-assay potency score (higher = more potent) of -0.196.

The target of another experiment is CHEK1. The description is as above. The settings on record: shRNA.
Sequence TTCAGGAACTACTATTTGCAGT returned a sensor-assay potency score (higher = more potent) of -0.581.
Consider TAACTGACTATTCAAAAGCATA, for which the sensor-assay potency score (higher = more potent) was -1.68.
For the sequence TAAAGAATCGTGTCATTCTTTT, the sensor-assay potency score (higher = more potent) was -0.659.
TTGTCTGCATCCAATTTGGTAA returned a sensor-assay potency score (higher = more potent) of -1.02.
TTTTCTGGTTTAATATCCCTGT gave a sensor-assay potency score (higher = more potent) of 0.0757.
On the same count and under the same terms, in the case of TTTTCTTCCATTGATAGCCCAA it was -0.419.
